In the library only some 6% were active in any assay of this set; here they are far more common.
D1 agonist – agonists of human D1 dopamine receptor; AID 504660; HEK293 T-REx D1 cells, calcium flux, agonist mode; 1% of 360,000 active; P21728; activation, % at 2 µM; in the data active means activation above about 30%; further: 0% is about no effect
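Agonism was scored from calcium flux recorded over 180 s (1 read/s) after pintool compound addition, following a 10-cycle baseline. Cells were inducible force-coupled HEK293 TREx D1, plated overnight at 30 C and loaded with no-wash calcium dye.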
D1 PAM – potentiators of human D1 dopamine receptor; P21728; AID 504651; HEK293 TREx D1 cells, calcium flux, dopamine EC20 potentiation; potentiation, % at 10 µM; 0.036% of 360,000 active; in the data active means potentiation above about 30%; further: 0% is about no effect
DRD3 agonist – activates the human D3 dopamine receptor; P35462; D3R DiscoveRx beta-arrestin cells, luminescence, 90 min; max activation, %; 0.58% of 410,000 active; in the data active means max activation above about 30%; further: 0% is about no effect
Target sequence (P35462 whole entry, looked up): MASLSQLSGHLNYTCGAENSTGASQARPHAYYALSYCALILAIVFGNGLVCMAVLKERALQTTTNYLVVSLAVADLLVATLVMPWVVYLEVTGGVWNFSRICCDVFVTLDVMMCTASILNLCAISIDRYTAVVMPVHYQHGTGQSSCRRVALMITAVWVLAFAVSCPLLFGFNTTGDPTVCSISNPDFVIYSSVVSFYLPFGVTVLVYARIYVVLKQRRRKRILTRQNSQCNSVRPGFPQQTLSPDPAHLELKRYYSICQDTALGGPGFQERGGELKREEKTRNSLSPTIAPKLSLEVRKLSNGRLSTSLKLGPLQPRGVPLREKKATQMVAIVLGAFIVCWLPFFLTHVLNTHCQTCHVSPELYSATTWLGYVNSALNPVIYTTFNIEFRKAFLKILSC
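Agonist mode: compounds and dopamine controls were applied to plated cells for 90 min at 37 degrees C after an overnight attachment at 1500 cells/well. Luminescent read-out followed 30 - 60 minutes at room temperature with DiscoveRx detection reagent.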
D1 antagonist – blocks dopamine activation of the human D1 receptor | P21728 | 3.2% of 360,000 active | AID 504652 | activity change, negative = inhibition, % at 10 µM | HEK293 TREx D1 cells, calcium flux, dopamine EC80; active compounds read low; in the data active means activity change below about -30%; further: on the % scale 0 is the no-effect control and ±100 the full control effect
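HEK293 T-REx cells expressing inducible, force-coupled D1 receptor; no-wash Ca dye, 30–90 min RT. Cmpd → 180 s read at 1 Hz → EC80 DA → 180 s read.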
D3 antag – blocks the human D3 dopamine receptor; P35462; D3R cells, DiscoveRx beta-arrestin luminescence, antagonist mode; active compounds read low; max response, negative = inhibition, %; 2.5% of 360,000 active; in the data active means max response below about -50%; inconclusive means no clear call, values can overlap the other calls; further: on the % scale 0 is the no-effect control and ±100 the full control effect
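Cells plated overnight at 1500 cells/well, then exposed to library compounds with dopamine controls for 90 minutes at 37 degrees C. DiscoveRx reagent added for 30–60 minutes at room temperature; luminescence read, quantitative HTS format.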
The depositor's hits bear a star; ! = not active in a repeat.

CC(C(=O)NCC1CCCCC1)N1CCN(S(=O)(=O)/C=C/c2ccccc2)CC1 (configuration not stated) was read as D1 agonist -0.3, D1 PAM 0.9, DRD3 agonist -1.7, D1 antagonist -12.8 and D3 antag -10.4.
Screening COc1ccc(C(=O)NCCc2csc(-c3ccc(Cl)cc3)n2)c(OC)c1 returned D1 agonist 10.6, D1 PAM -3.2, DRD3 agonist 12.1 and D1 antagonist 10.6.
CCC(=O)Oc1cc(C(C)(C)C)cc2cc(-c3nc(-c4ccc(OC)cc4OC)no3)c(=O)oc12 was read as D1 agonist -0.8, D1 PAM -5.0, DRD3 agonist -17.2 and D1 antagonist -1.1.
Nc1nonc1OCCN1CCN(c2ccc([N+](=O)[O-])c3cccnc23)CC1 was read as D1 agonist 5.6, D1 PAM -4.1, DRD3 agonist -8.1, D1 antagonist -8.4 and D3 antag -5.3.
`Cc1cc(C)c(C(=O)OCC(=O)Nc2cccc(S(=O)(=O)N3CCCCC3)c2)c(C)c1` gave D1 agonist 36.9*, D1 PAM 3.0, DRD3 agonist 4.8, D1 antagonist 0.3 and D3 antag 13.4.
`CCc1ccc(N2C(=O)CN(Cc3ccc(OC)c(OC)c3)C2=S)cc1` gave D1 agonist 1.6, D1 PAM 0.3, DRD3 agonist 11.3, D1 antagonist -82.9* and D3 antag 0.8.
Screening O=C(c1ccc([N+](=O)[O-])cc1)N1CCC(Cc2ccccc2)CC1 returned D1 agonist 6.7, D1 PAM -5.6, DRD3 agonist 0.4, D1 antagonist -19.8 and D3 antag -8.3.
`CC1=C(C(=O)OC(C)C)C(c2cccs2)C(C(=O)OC(C)C)=C(C)N1` gave D1 agonist 6.6, D1 PAM -5.0, DRD3 agonist 3.8, D1 antagonist -32.2* and D3 antag 36.3.
Cc1cc(C)cc(OCC2CNC(=O)O2)c1 (configuration not stated) was read as DRD3 agonist 83.5*! and D3 antag 14.2.
For CCCCn1c(NC(=S)Nc2ccccc2)nc2ccccc21 the results were D1 agonist 0.7, D1 PAM -5.6, DRD3 agonist 31.7*, D1 antagonist 2.4 and D3 antag 63.3.
For Cc1cc(=O)n(Cc2ccccc2Cl)c2c1c(C)nn2-c1ccccc1 the results were D1 agonist 5.9, D1 PAM -4.3, DRD3 agonist 13.8 and D1 antagonist 9.2.
`FC(F)(F)c1ccccc1-n1c(-c2ccco2)n[nH]c1=S` gave D1 agonist 3.4, D1 PAM 31.9*, DRD3 agonist 11.5, D1 antagonist 3.7 and D3 antag -19.1.
`O=C(OCC1CCCO1)c1ccc2c(c1)N(Cc1cccc(Cl)c1)C(=O)c1ccccc1S2(=O)=O` (configuration not stated) gave D1 agonist 8.0, D1 PAM -0.6, DRD3 agonist 4.8 and D1 antagonist -10.4.
Screening CC1CN(Cc2cc(=O)n3ccsc3n2)CC(C)O1 (configuration not stated) returned D1 agonist 1.3, D1 PAM 0.7, DRD3 agonist -0.9, D1 antagonist -49.4* and D3 antag -3.6.
`Cc1ccc(C)c(OCCn2c(CCNC(=O)C3CCCCC3)nc3ccccc32)c1` gave D1 agonist -1.6, D1 PAM -2.0 and D1 antagonist 2.8.
CC1CCCCC12NC(=O)N(CC(=O)Nc1cccc(S(=O)(=O)N3CCCCC3)c1)C2=O (configuration not stated) was read as D1 agonist 2.0, D1 PAM 1.3, DRD3 agonist -1.6, D1 antagonist -52.9* and D3 antag 6.1.
For CCN1CCCC1CNC(=O)c1cc(S(=O)(=O)CC)ccc1OC (configuration not stated) the results were DRD3 agonist -24.4.
Screening O=C(Nc1ccc2nc(SCC(=O)N3CCCC3)sc2c1)c1cccc(Br)c1 returned D1 agonist 4.6, D1 PAM -0.4, DRD3 agonist 10.3 and D1 antagonist 8.8.
For Cc1nnc(SCC(=O)NC2CCCc3c2cnn3-c2ccccc2F)o1 (configuration not stated) the results were D1 agonist 0.5, D1 PAM -1.4, DRD3 agonist 2.5, D1 antagonist -39.3* and D3 antag 1.1.
c1ccc2c(c1)nc1n2CCN1CCNC1CCCCC1 was read as D1 agonist -0.8, D1 PAM -1.1, DRD3 agonist -0.9, D1 antagonist 32.6 and D3 antag 0.0.
Screening CCn1c2ccccc2c2cc(NC(=O)c3coc(=O)c(Br)c3)ccc21 returned D1 agonist 14.8, D1 PAM -4.7 and D1 antagonist -32.3*.
`CN(C)S(=O)(=O)c1ccc2c(c1)N(CC(=O)NCc1ccc(F)cc1)C(=O)CS2` gave D1 agonist 3.0, D1 PAM -3.6, DRD3 agonist -14.4 and D1 antagonist 7.8.
COc1ccc(N2CC3=C(C2=O)C(c2ccc(Br)cc2)NC(=O)N3C)cc1 (configuration not stated) was read as D1 agonist -0.6, D1 PAM -4.7, DRD3 agonist 5.2 and D1 antagonist -0.7.
O=C1C(=C(c2ccccc2)c2ccccc2)Nc2ccccc21 was read as D1 agonist 36.1*, D1 PAM -12.3, DRD3 agonist -5.1, D1 antagonist -6.8 and D3 antag -14.3.
`COc1cc(Nc2nc3ccccc3nc2NS(=O)(=O)c2ccc([N+](=O)[O-])cc2)cc(OC)c1OC` gave D1 agonist 1.3, D1 PAM -20.0, DRD3 agonist 2.4, D1 antagonist -74.1* and D3 antag -15.5.
For Oc1ccc(Br)cc1/C=N/n1c(C2CCCCC2)n[nH]c1=S the results were D1 agonist 36.8*, D1 PAM 3.3, DRD3 agonist 2.8, D1 antagonist -7.6 and D3 antag 5.8.
O=C(O)COc1ccc(C(=O)c2ccccc2)cc1 was read as D1 agonist 5.6, D1 PAM -2.5, DRD3 agonist 3.6, D1 antagonist -30.5* and D3 antag -1.1.
Screening OC(COc1ccc(Cl)cc1)CN1CCCCC1 (configuration not stated) returned D1 agonist 5.6, D1 PAM -3.4, DRD3 agonist -20.3, D1 antagonist 7.8 and D3 antag -54.8*.
Screening Cc1ccc(S(=O)(=O)N/N=C/c2cccc([N+](=O)[O-])c2)cc1 returned D1 agonist 4.9, D1 PAM 2.0, DRD3 agonist 4.3, D1 antagonist -8.4 and D3 antag -0.1.
Cn1c(NCC(O)c2ccccc2)nc2c1c(=O)n(Cc1ccc(Cl)c(Cl)c1)c(=O)n2C (configuration not stated) was read as DRD3 agonist 32.6* and D3 antag inconclusive.

High-throughput results (PubChem)
